# Of roughly 7,900 targets only a part is listed; those with a hit were picked by preference. About 0.6% of all pairs of compound and target were hits. A number with no mark means an inactive call.
# Experiments:
# Experiment in all cases: log2 fold change, soluble protein after heating vs DMSO (PISA); higher = thermal stabilisation; K562 cells, 10 uM, 30 min; active = over 0.2 and 3.5 SD of the protein, either way, in both replicates (recomputed)
# [1] = compound: CC[C@@H]1C(=O)N(C)c2cnc(Nc3ccc(C(=O)NC4CCN(C)CC4)cc3OC)nc2N1C1CCCC1
# How it was run: (§1)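 Quantification of soluble protein used TMTpro 16plex LC-MS/MS, with channel sums equalised. Samples were the supernatant after 21,000xg for 90 min of pooled aliquots from K562 cells (2×10^6 cells/mL) treated with 10 μM compound for 30 min, heated for 3 min over 48°C-58°C, and extracted in PBS with 0.5% NP-40 at 4°C. Values, from duplicates, describe thermal stability against control samples on a log2 fold-change scale.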
# volasertib = compound: CC[C@@H]1C(=O)N(C)c2cnc(Nc3ccc(C(=O)N[C@H]4CC[C@H](N5CCN(CC6CC6)CC5)CC4)cc3OC)nc2N1C(C)C [volasertib]
# How it was run: as §1
# [2] = compound: CC[C@H](C)N1C=C(C2=C(C=C(C=C21)C3=CN=C(C=C3)N4CCNCC4)C(=O)NCC5=C(C=C(NC5=O)C)C)C
# How it was run: as §1
# epoxomicin = compound: CC[C@H](C)[C@@H](C(=O)N[C@@H]([C@@H](C)O)C(=O)N[C@@H](CC(C)C)C(=O)[C@]1(CO1)C)NC(=O)[C@H]([C@@H](C)CC)N(C)C(=O)C [epoxomicin]
# How it was run: as §1
# [3] = compound: CCn1c(C(=O)N(C2CC2)C2CC2)cc2c3c(ncn3C)c(Nc3cc(C)n(C)n3)nc21
# How it was run: as §1
# [4] = compound: CCn1cc(-c2ccnc3[nH]c(-c4cccc(CN(C)C)c4)cc23)c(-c2ccc(NC(=O)N(C)C)cc2)n1
# How it was run: as §1
# [5] = compound: CN(C)CC(=O)Nc1ccc2[nH]c(=O)c3ccccc3c2c1
# How it was run: as §1
# rosiglitazone = compound: CN(CCOC1=CC=C(C=C1)C[C@H]2C(=O)NC(=O)S2)C3=CC=CC=N3 (racemic) [rosiglitazone]
# How it was run: as §1
# [6] = compound: CN1C2=C(C3=C1C(=O)N(N=C3)CC4=CC(=CC=C4)N)SC(=C2)S(=O)C
# How it was run: as §1
# [7] = compound: CN1CCC(CNc2ccc3ncc(-c4cccc(OC(F)(F)F)c4)n3n2)CC1
# How it was run: as §1
# saracatinib = compound: CN1CCN(CCOc2cc(OC3CCOCC3)c3c(Nc4c(Cl)ccc5c4OCO5)ncnc3c2)CC1 [saracatinib]
# How it was run: as §1
# sotrastaurin = compound: CN1CCN(c2nc(C3=C(c4c[nH]c5ccccc45)C(=O)NC3=O)c3ccccc3n2)CC1 [sotrastaurin]
# How it was run: as §1
# alvocidib = compound: CN1CC[C@H](c2c(O)cc(O)c3c(=O)cc(-c4ccccc4Cl)oc23)[C@H](O)C1 [alvocidib]
# How it was run: as §1
# Tubastatin A = compound: CN1CCc2c(c3ccccc3n2Cc2ccc(C(=O)NO)cc2)C1 [Tubastatin A]
# How it was run: as §1
# [8] = compound: CNC(=O)C1=CC=CC=C1NC2=NC(=NC=C2Cl)NC3=C(C=C(C=C3)N4CCOCC4)OC
# How it was run: as §1
# defactinib = compound: CNC(=O)c1ccc(Nc2ncc(C(F)(F)F)c(NCc3nccnc3N(C)S(C)(=O)=O)n2)cc1 [defactinib]
# How it was run: as §1
# rucaparib = compound: CNCc1ccc(-c2[nH]c3cc(F)cc4c3c2CCNC4=O)cc1 [rucaparib]
# How it was run: as §1
# [9] = compound: CNc1nc(-c2ccc3c(N)n[nH]c3c2)cc(N2C[C@@H](C(=O)NC3CCCCC3)CC[C@H]2C)n1
# How it was run: as §1
# encorafenib = compound: COC(=O)N[C@@H](C)CNc1nccc(-c2cn(C(C)C)nc2-c2cc(Cl)cc(NS(C)(=O)=O)c2F)n1 [encorafenib]
# How it was run: as §1
# [10] = compound: COC(=O)[C@H](CCSC)NC(=O)C1=C(C=C(C=C1)NC[C@H](CS)N)C2=CC=CC=C2
# How it was run: as §1
# UniProt Q9BV86, sequence (Q9BV86 whole entry, looked up): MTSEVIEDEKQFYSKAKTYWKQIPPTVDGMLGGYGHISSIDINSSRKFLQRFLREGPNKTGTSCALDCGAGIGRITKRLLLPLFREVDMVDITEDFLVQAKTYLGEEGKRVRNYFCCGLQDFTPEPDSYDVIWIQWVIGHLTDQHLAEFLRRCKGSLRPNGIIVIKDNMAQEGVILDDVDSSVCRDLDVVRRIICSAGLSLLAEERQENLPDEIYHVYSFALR
# UniProt Q15003, sequence (Q15003 whole entry, looked up): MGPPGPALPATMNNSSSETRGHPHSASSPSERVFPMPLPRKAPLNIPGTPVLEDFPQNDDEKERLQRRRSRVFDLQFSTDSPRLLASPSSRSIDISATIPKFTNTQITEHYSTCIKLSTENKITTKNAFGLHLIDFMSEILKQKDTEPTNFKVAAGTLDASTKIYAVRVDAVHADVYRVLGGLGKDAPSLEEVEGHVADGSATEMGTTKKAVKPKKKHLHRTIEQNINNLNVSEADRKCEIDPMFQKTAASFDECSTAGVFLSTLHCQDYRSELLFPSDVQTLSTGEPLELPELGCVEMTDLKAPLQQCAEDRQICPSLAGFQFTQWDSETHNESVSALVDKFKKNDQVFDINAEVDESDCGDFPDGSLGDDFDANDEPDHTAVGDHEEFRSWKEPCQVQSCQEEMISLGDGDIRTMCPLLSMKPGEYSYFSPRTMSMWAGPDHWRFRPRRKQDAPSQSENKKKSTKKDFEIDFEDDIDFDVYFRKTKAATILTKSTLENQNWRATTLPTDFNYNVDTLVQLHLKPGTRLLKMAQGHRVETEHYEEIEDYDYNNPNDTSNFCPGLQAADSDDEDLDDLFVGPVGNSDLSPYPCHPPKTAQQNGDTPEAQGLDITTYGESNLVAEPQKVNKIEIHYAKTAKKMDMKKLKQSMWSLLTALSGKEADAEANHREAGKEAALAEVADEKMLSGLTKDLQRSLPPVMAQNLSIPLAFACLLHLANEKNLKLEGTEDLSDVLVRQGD
# UniProt Q9BRP4, sequence (Q9BRP4 whole entry, looked up): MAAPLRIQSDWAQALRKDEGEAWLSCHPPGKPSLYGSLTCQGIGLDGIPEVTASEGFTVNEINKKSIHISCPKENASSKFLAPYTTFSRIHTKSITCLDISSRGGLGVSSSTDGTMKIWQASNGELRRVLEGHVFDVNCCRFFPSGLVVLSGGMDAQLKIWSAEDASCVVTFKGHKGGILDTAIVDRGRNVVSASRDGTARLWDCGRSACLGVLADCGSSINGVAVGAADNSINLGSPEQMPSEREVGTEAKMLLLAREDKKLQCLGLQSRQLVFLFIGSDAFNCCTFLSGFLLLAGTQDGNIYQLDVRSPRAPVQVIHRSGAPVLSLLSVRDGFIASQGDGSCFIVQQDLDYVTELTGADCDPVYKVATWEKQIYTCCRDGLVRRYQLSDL
# UniProt Q9NWU1, sequence (Q9NWU1 whole entry, looked up): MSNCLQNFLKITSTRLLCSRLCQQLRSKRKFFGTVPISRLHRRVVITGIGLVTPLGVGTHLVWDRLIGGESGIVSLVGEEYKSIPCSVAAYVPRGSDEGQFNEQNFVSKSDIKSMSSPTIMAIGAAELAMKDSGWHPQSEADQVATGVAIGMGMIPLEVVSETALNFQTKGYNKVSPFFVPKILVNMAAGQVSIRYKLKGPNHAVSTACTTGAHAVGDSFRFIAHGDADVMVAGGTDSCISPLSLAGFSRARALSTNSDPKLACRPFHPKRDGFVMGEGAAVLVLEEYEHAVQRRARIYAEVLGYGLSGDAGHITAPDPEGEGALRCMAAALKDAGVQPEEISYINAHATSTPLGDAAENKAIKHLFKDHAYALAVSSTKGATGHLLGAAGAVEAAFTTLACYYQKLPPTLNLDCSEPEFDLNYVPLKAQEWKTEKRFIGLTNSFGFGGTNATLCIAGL
# UniProt Q330K2, sequence (Q330K2 whole entry, looked up): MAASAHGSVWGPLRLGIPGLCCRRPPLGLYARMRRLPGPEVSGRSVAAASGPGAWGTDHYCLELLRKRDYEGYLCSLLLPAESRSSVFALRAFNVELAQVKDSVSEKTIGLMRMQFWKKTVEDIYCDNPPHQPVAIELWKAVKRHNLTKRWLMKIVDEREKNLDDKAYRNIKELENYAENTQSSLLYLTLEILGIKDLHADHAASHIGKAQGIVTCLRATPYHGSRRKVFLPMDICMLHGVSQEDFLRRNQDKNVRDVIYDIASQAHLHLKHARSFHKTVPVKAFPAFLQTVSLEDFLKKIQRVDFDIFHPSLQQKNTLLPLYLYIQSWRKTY
# UniProt O60934, sequence (O60934 whole entry, looked up): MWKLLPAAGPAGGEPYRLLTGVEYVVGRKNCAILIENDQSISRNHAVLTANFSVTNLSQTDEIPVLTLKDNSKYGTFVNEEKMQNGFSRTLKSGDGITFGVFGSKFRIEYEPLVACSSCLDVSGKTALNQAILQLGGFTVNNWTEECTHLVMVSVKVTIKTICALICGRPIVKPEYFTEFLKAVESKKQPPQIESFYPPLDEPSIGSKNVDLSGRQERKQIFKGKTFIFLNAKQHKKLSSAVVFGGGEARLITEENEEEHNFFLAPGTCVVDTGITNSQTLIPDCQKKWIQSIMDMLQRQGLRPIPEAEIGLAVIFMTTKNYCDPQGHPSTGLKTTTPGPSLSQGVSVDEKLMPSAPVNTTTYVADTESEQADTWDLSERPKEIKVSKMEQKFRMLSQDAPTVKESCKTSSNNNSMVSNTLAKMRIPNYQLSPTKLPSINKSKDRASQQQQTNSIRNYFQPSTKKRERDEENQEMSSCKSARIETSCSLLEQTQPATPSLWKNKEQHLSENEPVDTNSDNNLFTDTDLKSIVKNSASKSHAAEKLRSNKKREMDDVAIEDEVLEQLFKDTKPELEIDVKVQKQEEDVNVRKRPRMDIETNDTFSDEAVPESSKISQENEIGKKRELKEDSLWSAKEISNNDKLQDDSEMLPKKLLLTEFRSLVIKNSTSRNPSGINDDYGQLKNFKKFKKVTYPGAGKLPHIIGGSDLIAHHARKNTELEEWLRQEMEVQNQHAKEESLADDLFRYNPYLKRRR
# UniProt Q92621, sequence (Q92621 whole entry, looked up): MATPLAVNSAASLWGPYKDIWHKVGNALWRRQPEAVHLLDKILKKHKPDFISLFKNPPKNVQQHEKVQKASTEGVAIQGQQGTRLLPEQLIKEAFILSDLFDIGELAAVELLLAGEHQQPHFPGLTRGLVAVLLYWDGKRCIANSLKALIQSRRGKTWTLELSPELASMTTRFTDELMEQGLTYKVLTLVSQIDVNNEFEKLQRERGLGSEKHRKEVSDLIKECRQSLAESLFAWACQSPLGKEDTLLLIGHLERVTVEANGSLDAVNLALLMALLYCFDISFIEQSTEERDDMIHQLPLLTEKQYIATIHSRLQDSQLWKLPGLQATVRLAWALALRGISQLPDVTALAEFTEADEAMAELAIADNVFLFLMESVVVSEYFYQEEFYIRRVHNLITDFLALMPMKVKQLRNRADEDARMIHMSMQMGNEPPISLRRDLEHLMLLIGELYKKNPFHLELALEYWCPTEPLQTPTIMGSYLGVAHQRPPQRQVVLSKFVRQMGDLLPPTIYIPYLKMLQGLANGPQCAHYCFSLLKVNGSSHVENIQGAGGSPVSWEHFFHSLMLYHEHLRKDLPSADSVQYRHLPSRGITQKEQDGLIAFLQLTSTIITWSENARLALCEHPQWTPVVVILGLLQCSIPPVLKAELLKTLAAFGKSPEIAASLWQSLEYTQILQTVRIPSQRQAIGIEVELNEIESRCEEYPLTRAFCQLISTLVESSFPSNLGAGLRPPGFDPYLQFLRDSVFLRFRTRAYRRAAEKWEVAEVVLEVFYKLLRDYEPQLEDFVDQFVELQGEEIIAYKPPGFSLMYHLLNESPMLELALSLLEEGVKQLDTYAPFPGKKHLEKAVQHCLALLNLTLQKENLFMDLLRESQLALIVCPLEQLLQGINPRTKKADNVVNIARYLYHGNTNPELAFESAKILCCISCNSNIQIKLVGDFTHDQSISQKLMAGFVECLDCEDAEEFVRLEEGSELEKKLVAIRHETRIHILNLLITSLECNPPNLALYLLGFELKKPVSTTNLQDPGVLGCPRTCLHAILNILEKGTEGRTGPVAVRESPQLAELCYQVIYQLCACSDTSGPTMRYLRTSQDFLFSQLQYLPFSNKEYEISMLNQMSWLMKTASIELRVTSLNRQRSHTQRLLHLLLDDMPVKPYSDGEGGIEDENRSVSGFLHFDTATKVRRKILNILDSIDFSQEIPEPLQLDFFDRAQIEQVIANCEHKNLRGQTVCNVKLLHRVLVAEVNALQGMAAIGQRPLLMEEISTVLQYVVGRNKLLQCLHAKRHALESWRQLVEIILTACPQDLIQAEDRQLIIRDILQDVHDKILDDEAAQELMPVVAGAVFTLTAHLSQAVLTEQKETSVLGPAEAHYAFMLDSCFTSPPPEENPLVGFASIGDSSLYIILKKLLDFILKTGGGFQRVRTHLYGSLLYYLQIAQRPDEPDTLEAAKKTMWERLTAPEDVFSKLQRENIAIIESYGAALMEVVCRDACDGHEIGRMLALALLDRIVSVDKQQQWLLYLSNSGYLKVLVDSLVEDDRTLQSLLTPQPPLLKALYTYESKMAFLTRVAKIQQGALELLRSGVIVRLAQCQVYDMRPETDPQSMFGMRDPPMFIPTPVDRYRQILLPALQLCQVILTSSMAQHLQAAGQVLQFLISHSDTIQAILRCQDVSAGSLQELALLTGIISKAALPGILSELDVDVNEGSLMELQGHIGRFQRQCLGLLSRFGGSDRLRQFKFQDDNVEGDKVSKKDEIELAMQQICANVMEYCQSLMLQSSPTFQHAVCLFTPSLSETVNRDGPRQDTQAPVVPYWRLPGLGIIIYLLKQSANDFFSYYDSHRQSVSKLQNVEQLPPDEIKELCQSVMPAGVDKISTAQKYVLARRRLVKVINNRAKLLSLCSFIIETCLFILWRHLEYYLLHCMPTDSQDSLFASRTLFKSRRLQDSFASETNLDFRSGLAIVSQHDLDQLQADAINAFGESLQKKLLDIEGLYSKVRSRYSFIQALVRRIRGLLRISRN
# UniProt P17568, sequence (P17568 whole entry, looked up): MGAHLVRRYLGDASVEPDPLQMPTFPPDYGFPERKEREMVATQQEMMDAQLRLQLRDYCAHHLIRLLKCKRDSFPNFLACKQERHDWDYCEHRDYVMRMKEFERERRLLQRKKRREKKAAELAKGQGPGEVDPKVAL
Target,log2 fold change [1],log2 fold change (volasertib),log2 fold change [2],log2 fold change (epoxomicin),log2 fold change [3],log2 fold change [4],log2 fold change [5],log2 fold change (rosiglitazone),log2 fold change [6],log2 fold change [7],log2 fold change (saracatinib),log2 fold change (sotrastaurin),log2 fold change (alvocidib),log2 fold change (Tubastatin A),log2 fold change [8],log2 fold change (defactinib),log2 fold change (rucaparib),log2 fold change [9],log2 fold change (encorafenib),log2 fold change [10]
OXSM (UniProt Q9NWU1),-0.063,-0.017,-0.022,0.018,-0.048,-0.003,-0.005,0.02,-0.025,0.058,0.095,0.067,-0.046,-0.01,0.038,-0.059,-0.018,-0.033,-0.007,-0.019
NCOA7 (UniProt Q8NI08),-0.035,-0.287 (active),0.124,0.021,-0.091,-0.004,-0.002,0.099,-0.009,-0.265,-0.05,-0.074,-0.052,-0.02,-0.011,-0.099,-0.029,-0.064,0.019,0.039
NCAPD2 (UniProt Q15021),-0.131,-0.486 (active),0.081,0.019,-0.085,0,0.075,0.023,0.044,-0.098,-0.052,-0.145,-0.029,0.012,0.111,-0.052,0.142,0.008,0.11,-0.025
NSMCE4A (UniProt Q9NXX6),0.069,0.053,0.103,-0.02,0.112,-0.251,-0.13,0.057,-0.33,-0.009,0.109,0.015,-0.003,0.05,-0.112,-0.086,0,-0.114,-0.064,-0.002
NEU1 (UniProt Q99519),-0.184,-0.501 (active),0.059,0.113,-0.04,0.052,0.012,0.032,0.015,-0.079,-0.044,0,-0.033,0.028,-0.113,-0.011,-0.012,-0.011,-0.012,-0.019
NBN (UniProt O60934),-0.072,-0.219 (active),0.031,0.073,-0.038,0.002,0.061,0.034,-0.043,-0.116,-0.008,-0.03,-0.197,0.191,-0.065,-0.159,0.006,0.049,0.003,-0.019
NDUFB7 (UniProt P17568),-0.053,-0.004,-0.072,-0.066,-0.129,-0.099,-0.036,0.058,-0.058,0.094,0.046,-0.014,-0.016,0.016,0.021,-0.015,-0.021,-0.011,-0.032,0.029
MRPS2 (UniProt Q9Y399),-0.048,0.037,0.053,0.02,-0.01,-0.045,0.031,-0.003,0.016,0.044,-0.243,-0.145,0.005,0.036,-0.021,0.034,0.104,0.035,0.084,-0.088
NUP205 (UniProt Q92621),-0.108,-0.35 (active),0.079,-0.071,-0.036,-0.013,0.032,0.041,-0.041,-0.233 (active),-0.003,-0.057,-0.127,0.023,-0.024,-0.132,-0.065,-0.012,0.096,-0.038
NTMT1 (UniProt Q9BV86),-0.047,-0.004,0.051,0.092,0.005,-0.141,0.081,-0.022,-0.037,0.099,-0.048,0.055,-0.104,-0.071,-0.032,-0.081,0.169,0.184,0.06,-0.157
MRPS31 (UniProt Q92665),0.056,0,0.036,-0.015,-0.036,0.014,-0.054,-0.018,0,0.052,0.031,-0.088,0.04,0.053,0.025,0.027,0.031,0.078,0.041,0.016
NDUFAF6 (UniProt Q330K2),-0.27,-0.027,-0.028,0.055,-0.089,-0.059,-0.078,0.134,-0.014,-0.721 (active),-0.071,-0.112,-0.025,-0.101,0.038,-0.04,-0.108,-0.146,0.081,0.084
OSTC (UniProt Q9NRP0),-0.01,-0.141,0.011,-0.073,0.006,0.039,0.073,0.048,-0.129,-0.053,0.111,-0.05,-0.048,-0.174,0.03,-0.053,-0.036,-0.004,0.047,-0.046
NCAPH (UniProt Q15003),-0.126,-0.353 (active),0.051,0.011,-0.054,0.052,0.043,0.024,-0.021,-0.116,0.001,-0.15,-0.016,0.04,0.024,-0.119,0.074,0.009,0.057,-0.039
PAAF1 (UniProt Q9BRP4),0.006,-0.034,-0.021,-0.275 (active),0.005,-0.051,-0.009,0.039,-0.07,-0.039,0.056,0.016,-0.075,-0.008,-0.006,-0.034,0.012,-0.008,-0.004,0.004
MRPS22 (UniProt P82650),0.007,-0.05,0.125,0.004,-0.03,-0.068,0.004,-0.006,0.084,0.103,-0.098,-0.122,-0.051,-0.006,-0.038,0.058,0.143,0.169,0.064,-0.051
